Assay outcomes from PubChem.
L3MBTL1 inh-1 – qHTS Assay for the Inhibitors of L3MBTL1 | Lethal(3)malignant brain tumor-like protein 1 (Homo sapiens), Q9Y468 | AlphaScreen L3MBTL1–H3K9me1 peptide binding | Potency, µM (titrated, usually from 57.1 µM), for inactives: at the highest dose activity, negative = inhibition, actives largely listed as inhibitors | 230,000 compounds, 0.66% hits; note: % is set by controls: 0 for no effect and ±100 for the full control effect; nearly all actives have a fitted effect of over 60% in size
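L3MBTL1 50 nM + b-AHA-H3(1-15)K9me1 75 nM, 30 min RT; compound added, 30 min RT; streptavidin donor/Ni-chelate acceptor beads 10 ug/mL each final, 30 min RT dark; AlphaScreen read.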
RECQ1 helicase – qHTS Assay for Inhibitors of RecQ-Like Dna Helicase 1 (RECQ1) | AID 2549, 2010 | ATP-dependent DNA helicase Q1 (Homo sapiens), P46063 | 240,000 compounds, 0.54% hits | RECQ1 DNA unwinding, red fluorescence kinetic read | Potency, µM (highest dose often 57.3 µM), for the others: at the top dose activity, negative = inhibition, hits mostly inhibitors;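 note: plate controls were vehicle for no effect and no enzyme for full effect; nearly all actives have a fitted effect of over 30% in size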
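50 nM RECQ1T1 preincubated 15 min with compound in Tris pH 8.0 buffer with MgCl2, DTT, Tween-20 and 2.5 ug/ml poly(dI-dC); started with 200 nM TAMRA/BHQ-2 forked duplex and 2 mM ATP. Unwinding read as fluorescence (525/598 nm), two reads 2 h apart.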
APE1 inh – qHTS Assay for Inhibitors of the Human Apurinic/apyrimidinic Endonuclease 1 (APE1) | DNA repair nuclease/redox regulator APEX1 (Homo sapiens), P27695 | recombinant APE1, TAMRA/BHQ-2 abasic DNA cleavage fluorescence | Potency, µM (series often up to 65.8 µM), without a hit: at the highest dose activity change, negative = inhibition, most hits filed as inhibitors | 350,000 compounds, 0.35% hits | AID 2517, 2012;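 note: plate controls were vehicle for no effect and reference inhibitor for full effect; nearly all actives have a fitted effect of over 55% in size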
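APE1 at 0.75 nM preincubated 15 min at room temperature with compound. Reaction then started with 50 nM double-stranded THF-abasic substrate labelled with TAMRA/BHQ-2, and 525/598 nm fluorescence read kinetically. Activity taken as third-minus-first read difference, normalized to DMSO and NSC13755 controls.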
JMJD2E inh – qHTS Assay for Inhibitors of Human Jumonji Domain Containing 2E (JMJD2E) | Potency, µM (top dose mostly 57.1 µM), for the others: top-dose activity change, negative = inhibition, actives largely listed as inhibitors | Lysine-specific demethylase 4E (Homo sapiens), B2RXH2 | 230,000 compounds, 1.6% hits | JMJD2E catalytic domain, FDH-coupled NADH fluorescence (FDH is formaldehyde dehydrogenase);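 note: 0% = wells with enzyme and -100% = buffer wells without enzyme; nearly all actives have a fitted effect of over 50% in size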
Target sequence (B2RXH2 1-337 limits assumed): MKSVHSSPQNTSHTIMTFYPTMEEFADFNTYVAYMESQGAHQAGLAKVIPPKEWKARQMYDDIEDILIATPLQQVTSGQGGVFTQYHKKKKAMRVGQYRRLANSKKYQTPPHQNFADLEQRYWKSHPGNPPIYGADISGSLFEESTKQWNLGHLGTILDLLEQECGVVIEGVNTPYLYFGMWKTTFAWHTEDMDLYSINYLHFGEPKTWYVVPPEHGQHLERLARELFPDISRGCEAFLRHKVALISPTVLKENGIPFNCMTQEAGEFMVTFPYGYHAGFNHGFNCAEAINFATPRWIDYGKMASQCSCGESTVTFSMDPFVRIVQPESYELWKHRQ
BLM helicase inh – qHTS Assay for Inhibitors of Bloom's syndrome helicase (BLM); Potency, µM (titrated, usually from 56.1 µM), for the others: at the top dose activity change, negative = inhibition, usual class: inhibitors; recombinant BLM DNA unwinding, fluorescence dequenching; RecQ-like DNA helicase BLM (Homo sapiens), P54132; 350,000 compounds, 0.2% hits;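 note: plate controls were vehicle for no effect and no enzyme for full effect; nearly all actives have a fitted effect of over 35% in size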
L3MBTL1 inh-2 – qHTS Assay for the Inhibitors of L3MBTL1: Hit Validation. 500 compounds, 91% hits. Potency, µM, most hits filed as inhibitors. shares compounds with L3MBTL1 inh-1. L3MBTL1 methyl-lysine binding inhibition, biochemical qHTS; note: nearly all actives have a fitted effect of over 70% in size
AlphaScreen ctr2 – qHTS Assay for the Inhibitors of L3MBTL1: Hit Validationin AlphaScreen Counterscreen | 500 tested, under 10 active | shares compounds with L3MBTL1 inh-1 | Potency, µM (titrated, usually from 57.1 µM), inactives show at the top dose activity change, negative = inhibition, hits mostly inhibitors | AlphaScreen counterscreen, signal inhibition; note: 0% is about no effect
Numbers without * were called inactive; i = inactive; ? = inconclusive; . = no result given; [ ] = another dose, or the depositor's remark. Many of the other results were omitted from the sample, so hits are more common in it than they were. Unless noted, calls come from the whole dose curve; as a rule, active = well fitted curve in the direction sought with a large enough effect; inconclusive = small, poorly fitted or top-dose-only effect, or another doubt; inactive = no such curve, though single readings can be large; an effect the other way counts as inactive or inconclusive. Potency is the fitted concentration of half-maximal effect.

SMILES	L3MBTL1 inh-1	RECQ1 helicase	APE1 inh	JMJD2E inh	BLM helicase inh	L3MBTL1 inh-2	AlphaScreen ctr2
Cc1ccc(N2NC(=O)/C(=C/c3ccc(-c4ccc(Cl)c(C(=O)O)c4)o3)C2=O)cc1	28.2µM*	-3.1%	0.9%	-1.3%	-3.5%	10.6*	-1.9%
COc1cccc(-n2c(SCC(=O)Nc3nccs3)nnc2-c2ccoc2C)c1	?	i	3.8%	3.7%	3.7%	.	.
CCOC(=O)CN1C(=O)S/C(=C\c2ccc(-c3ccc(C(=O)O)c(Cl)c3)o2)C1=O	28.2µM*	.	15µM*	.	-2.3%	13.4*	-1.0%
COc1cc(/C=C2/C(C)=C(C#N)c3nc(N)c(C#N)c(C)c32)ccc1OCC(=O)O	?	?	?	?	-8.3%	.	.
CC(C)COC(=O)C(C)Nc1n[nH]c(=S)[nH]c1=O (centres undefined)	-3.1%	11.7%	?	4.3%	2.2%	.	.
CN1C(=O)S/C(=C\c2ccccc2OCc2ccc(C(=O)O)cc2)C1=O	.	-6.5%	11.2%	-4.9%	-5.8%	.	.
CC1=C(C(=O)N2CCc3ccccc32)C2(CCC(C)CC2)OC1=O (centres undefined)	-3.9%	-9.3%	-2.2%	1.1%	-4.4%	.	.
CCCCn1c(SCC(=O)c2ccccc2)nc2ccsc2c1=O	19.5%	i	2.0%	-2.6%	-3.3%	.	.
Cc1cc(/C=C2/C(=N)N3C(=NC2=O)SN=C3S(C)(=O)=O)c(C)n1-c1ccccc1F	.	-27.7%	23.2%	?	-11.3%	.	.
Cc1cc(C)n(-c2nnc3c4ccccc4n(C)c3n2)n1	28.2µM*	i	-9.7%	-4.7%	-9.2%	?	?
Cc1c(C(=O)OCCOC(C)C)[nH]c2c1C(=O)CC(c1ccco1)C2 (centres undefined)	25.1µM*	-2.2%	?	-10.8%	-11.9%	23.8*	-2.1%
CCOC(=O)c1[nH]c2c(c1C)C(=O)CC(c1ccco1)C2 (centres undefined)	31.6µM*	?	?	-24.5%	-24.9%	21.2*	6.7%
CSCCOC(=O)c1[nH]c2c(c1C)C(=O)CC(c1ccco1)C2 (centres undefined)	35.5µM*	-20.9%	12.6µM*	-5.5%	-28.8%	18.9*	-4.8%
COc1cc(N2C(=O)c3ccccc3C2=O)c(Cl)cc1C(=O)OCC(=O)N(C)C	0.6%[11.4 µM]	i	-0.2%	9.4%	-2.6%	.	.
CCOc1ccccc1-c1nc(CN2CCCC2c2nccs2)c(C)o1 (centres undefined)	-1.6%	i	-2.2%	?	-3.3%	.	.
Cc1ccnc(NC(c2cccnc2)c2ccc3cccnc3c2O)c1 (centres undefined)	12.6µM*	-0.7%	2.8%	5.62µM*	-4.5%	10.6*	-91.3%
N#Cc1nc(COc2ccccc2Cl)oc1N1CCCC1	28.2µM*	i	-1.6%	-3.6%	-10.8%	?	?
NS(=O)(=O)c1ccc(CCNC(=O)CSc2nc3ccccc3c3nc(CCN4CCCCC4)nn23)cc1	.	-0.9%	13.8%	2.3%	55.3%	.	.
CCCCC1(C)OC(=O)C(=Cc2ccc(-c3ccc(Cl)c(C(=O)O)c3)o2)C(=O)O1 (centres undefined)	7.94µM*	?	?	?	5.8%	13.4*	0.5%
